Values without a mark were called inactive. Results filed as inconclusive are left out. Calls of active or inactive are those of the source. Unless noted, calls follow the shape of the dose curve; as a rule, active = well fitted curve in the direction sought with a large enough effect; inconclusive = small, poorly fitted or top-dose-only effect, or another doubt; inactive = no such curve, though single readings can be large; an effect the other way counts as inactive or inconclusive.

Assay [1] can be described thus: qHTS assay for measurement of the activity of small molecule inhibitors on Zika virus induced Caspase-3 activity in human iPSC derived neural progenitor cells (hNPCs) (AID 1224857). Also: nearly all actives have a fitted effect of over 65% in size. The gist of the method:
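Caspase-3/7 induction by a 6-hour ZIKV infection was quantified with a luminescent Caspase-Glo 3/7 reagent incubated 30 minutes at room temperature. Compounds were preincubated with hNPCs for 1 hour; inhibition was calculated against uninfected and infected control wells.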
A general note: Quantitative high-throughput screening tests each substance at several concentrations.

The nature of assay [2]: qHTS assay for measurement of the activity of small molecule inhibitors on Zika virus induced Caspase-3 activity in human astrocytoma cells (AID 1224859). The gist of the method: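 In SNB-19 cells plated at 250 cells/well and grown 16-20 h, compounds were applied 1 h before ZIKV (2 FFU/cell). Six hours later caspase-3/7 luminescence was recorded.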
The nature of assay [3]: qHTS assay to identify small molecule inhibitors of chordoma cells - UCH-2 (AID 1259356). Also: series mostly up to about 46 µM.
A short description of assay [4]: P-glycoprotein substrates identified in KB-8-5-11 adenocarcinoma cell line, qHTS therapeutic library screen (AID 1346987). Also: series mostly up to about 44 µM; nearly all actives have a fitted effect of over 65% in size. The gist of the method:
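KB-8-5-11: colchicine-selected sub-line of KB-3-1 over-expressing P-gp; assay medium lacked colchicine. 72 h drug exposure at 37 degree C, CellTiter-Glo.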

Assay [5] can be described thus: Natriuretic polypeptide receptor (hNpr1) antagonism - Pilot counterscreen GloSensor control cell line (AID 1347045; calls by dose curve; also: series mostly up to about 38 µM). The procedure, abridged:
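HEK293 cells carrying the GloSensor cGMP sensor (GIP/pGS-40F) were loaded with 2% GloSensor reagent for 2 h, exposed to compounds for 30 min, and then stimulated with 50 uM sodium nitroprusside for 20 min at room temperature.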
(The purpose of a counterscreen is to sort out artefacts and off-target activity.)

For assay [6], the target named is Atrial natriuretic peptide receptor 1 (Homo sapiens) (UniProt P16066). As to the kind of experiment: Natriuretic polypeptide receptor (hNpr1) antagonism - Pilot screen (AID 1347049; calls by dose curve;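 also: agonist-evoked cGMP luminescence read 20 min after hNppA addition; series mostly up to about 58 µM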). The procedure, abridged:
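Readout is cGMP-driven firefly luciferase luminescence in HEK293 cells carrying hNpr1 and a PDE5-domain GloSensor, read before and 20 min after 0.1 nM hNppA stimulation. Cells had 2% substrate reagent for 2 h and test compound for 30 min.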

In assay [7] the target is Atrial natriuretic peptide receptor 2 (Homo sapiens) (UniProt P20594). As to the kind of experiment: Natriuretic polypeptide receptor (hNpr2) antagonism - Pilot subtype selectivity assay (AID 1347050; calls by dose curve; also: potency is read from the fitted curve at half-maximal effect). The procedure, abridged:
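Pilot selectivity screen against hNpr2: HEK293 cGMP-sensor cells are treated with LOPAC1280 compounds, then with hNppC peptide at 1 nM final. The cGMP-driven luminescence change over 20 min at room temperature is the read-out.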

A short description of assay [8]: NS1 protein of Zika virus - qHTS assay to identify small molecule inhibitors in human HEK 293 cells (AID 1347053). Also: series mostly up to about 46 µM; nearly all actives have a fitted effect of over 55% in size. The procedure, abridged: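 HEK 293; 20 h pre-culture, 37 C/5% CO2; cpd 1 h pre-infection; ZIKV MR766, MOI = 0.5, 24 h, 37 C; TR-FRET NS1 readout (two anti-NS1 Abs); norm. to no-virus vs infected.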
For assay [9], the target named is T1, Tyrosine-protein phosphatase non-receptor type substrate 1 (Homo sapiens) + Leukocyte surface antigen CD47 (Homo sapiens) (UniProt P78324+Q08722). As to the kind of experiment: CD47-SIRPalpha protein protein interaction - LANCE assay qHTS validation (AID 1347057; active = well fitted curve in the direction sought with a large enough effect in the signal ratio, with a control signal flat, not every such curve was filed as active; the % refers to the signal ratio; also: series mostly up to about 38 µM). The procedure, abridged: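 First, His-tagged CD47 and Eu-labelled anti-His antibody met the compound for 30 min; next, site-specifically biotinylated SIRPalpha was added for 30 min; finally streptavidin-APC was added before reading the TR-FRET ratio.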

In assay [10] the target is T1, Tyrosine-protein phosphatase non-receptor type substrate 1 (Homo sapiens) + Leukocyte surface antigen CD47 (Homo sapiens). As to the kind of experiment: CD47-SIRPalpha protein protein interaction - HTRF assay qHTS validation (AID 1347058; active = well fitted curve in the direction sought with a large enough effect in the signal ratio, not every such curve was filed as active; the % refers to the signal ratio;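 also: recombinant soluble extracellular CD47 with His tag and biotinylated SIRPalpha domains; series mostly up to about 38 µM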). The procedure, abridged:
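TR-FRET read (Ch1/Ch2 ratio) of soluble extracellular CD47 and Avi-biotinylated SIRPalpha domains in PBS pH 7.4 with 0.05% IGEPAL; 7-point compound titration. Sequential 30 min room-temperature steps; non-biotinylated SIRPalpha as control inhibitor.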
(In general: TR-FRET usually uses a lanthanide donor and a delayed reading to cut background.)

The target is the same in assay [11]. As to the kind of experiment: CD47-SIRPalpha protein protein interaction - Alpha assay qHTS validation (AID 1347059).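 Also: bead proximity luminescence from CD47 binding SIRPalpha after compound preincubation with SIRPalpha.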 The gist of the method: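 Binding is measured by AlphaScreen proximity: Ni-NTA acceptor beads capture His-CD47, streptavidin donor beads capture biotin-SIRPalpha. Each of three additions (SIRPalpha with compound, CD47, beads) incubates 30 min at room temperature protected from light.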

Assay [12] can be described thus: qHTS of pediatric cancer cell lines to identify multiple opportunities for drug repurposing: Primary screen for TC32 cells (AID 1347089). Also: nearly all actives have a fitted effect of over 60% in size. The gist of the method: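 qHTS, TC32, 48 h drug treatment, CellTiter-Glo luminescence as a proxy for metabolically active cells; primary top concentration 46 µM (MIPE 11-pt, NPC 8-pt); confirmatory 11-pt.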
The nature of assay [13]: qHTS of pediatric cancer cell lines to identify multiple opportunities for drug repurposing: Primary screen for DAOY cells (AID 1347090). Also: series mostly up to about 46 µM; nearly all actives have a fitted effect of over 55% in size. The gist of the method:
(§1)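 Cell viability, CellTiter-Glo luminescence; 500-1,000 cells/well, 8- or 11-point titration, 48 h compound exposure at 37 degrees C, 5% CO2. Controls: DMSO neutral, bortezomib 2.3 µM final as positive.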

The nature of assay [14]: qHTS of pediatric cancer cell lines to identify multiple opportunities for drug repurposing: Primary screen for SJ-GBM2 cells (AID 1347091). The procedure, abridged:
as §1

The target in assay [15] is Parathyroid hormone/parathyroid hormone-related peptide receptor (Homo sapiens) (UniProt Q03431). As to the kind of experiment: qHTS for PTHR1 Agonists: Optimization Screen against the NCGC LOPAC library (AID 1347079).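 Also: GloSensor cAMP luminescence in HEK-293 GP2 cells expressing human PTHR1 with IBMX.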 The procedure, abridged: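 Compounds were tested across a qHTS titration. PTHR1-expressing GP2 cells report cAMP rises via GloSensor luminescence after 1 hr compound exposure at 37C with IBMX present.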

Assay [16] can be described thus: qHTS assay to identify small molecule inhibitors of chordoma cells - UCH-1 (AID 1259355). Also: nearly all actives have a fitted effect of over 55% in size. The gist of the method:
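Seed 800 cells per well; incubate overnight at 37 C, 5% CO2. Add test compounds (15 concentrations), then the auranofin–topoisomerase-agent combination. Incubate 48hr, add CellTiter-Glo, wait 30min, read luminescence.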

Sequence of Parathyroid hormone/parathyroid hormone-related peptide receptor (Homo sapiens) (Q03431 whole entry, looked up): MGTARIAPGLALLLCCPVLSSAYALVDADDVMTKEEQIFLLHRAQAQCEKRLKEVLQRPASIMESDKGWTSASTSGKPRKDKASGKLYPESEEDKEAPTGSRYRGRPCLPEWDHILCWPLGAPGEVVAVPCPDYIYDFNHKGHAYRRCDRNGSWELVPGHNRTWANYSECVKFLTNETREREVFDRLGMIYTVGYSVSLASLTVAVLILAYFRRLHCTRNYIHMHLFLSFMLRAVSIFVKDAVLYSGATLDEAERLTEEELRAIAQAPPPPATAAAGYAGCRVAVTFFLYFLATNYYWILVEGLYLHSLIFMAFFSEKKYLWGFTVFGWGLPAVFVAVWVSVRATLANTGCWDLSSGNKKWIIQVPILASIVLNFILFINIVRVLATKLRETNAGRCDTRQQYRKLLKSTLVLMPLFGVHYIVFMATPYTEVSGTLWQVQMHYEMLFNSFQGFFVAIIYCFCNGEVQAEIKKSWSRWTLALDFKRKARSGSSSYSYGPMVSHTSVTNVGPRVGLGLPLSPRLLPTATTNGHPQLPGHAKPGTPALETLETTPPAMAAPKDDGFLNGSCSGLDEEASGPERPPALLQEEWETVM
Sequence of Atrial natriuretic peptide receptor 2 (Homo sapiens) (P20594 whole entry, looked up): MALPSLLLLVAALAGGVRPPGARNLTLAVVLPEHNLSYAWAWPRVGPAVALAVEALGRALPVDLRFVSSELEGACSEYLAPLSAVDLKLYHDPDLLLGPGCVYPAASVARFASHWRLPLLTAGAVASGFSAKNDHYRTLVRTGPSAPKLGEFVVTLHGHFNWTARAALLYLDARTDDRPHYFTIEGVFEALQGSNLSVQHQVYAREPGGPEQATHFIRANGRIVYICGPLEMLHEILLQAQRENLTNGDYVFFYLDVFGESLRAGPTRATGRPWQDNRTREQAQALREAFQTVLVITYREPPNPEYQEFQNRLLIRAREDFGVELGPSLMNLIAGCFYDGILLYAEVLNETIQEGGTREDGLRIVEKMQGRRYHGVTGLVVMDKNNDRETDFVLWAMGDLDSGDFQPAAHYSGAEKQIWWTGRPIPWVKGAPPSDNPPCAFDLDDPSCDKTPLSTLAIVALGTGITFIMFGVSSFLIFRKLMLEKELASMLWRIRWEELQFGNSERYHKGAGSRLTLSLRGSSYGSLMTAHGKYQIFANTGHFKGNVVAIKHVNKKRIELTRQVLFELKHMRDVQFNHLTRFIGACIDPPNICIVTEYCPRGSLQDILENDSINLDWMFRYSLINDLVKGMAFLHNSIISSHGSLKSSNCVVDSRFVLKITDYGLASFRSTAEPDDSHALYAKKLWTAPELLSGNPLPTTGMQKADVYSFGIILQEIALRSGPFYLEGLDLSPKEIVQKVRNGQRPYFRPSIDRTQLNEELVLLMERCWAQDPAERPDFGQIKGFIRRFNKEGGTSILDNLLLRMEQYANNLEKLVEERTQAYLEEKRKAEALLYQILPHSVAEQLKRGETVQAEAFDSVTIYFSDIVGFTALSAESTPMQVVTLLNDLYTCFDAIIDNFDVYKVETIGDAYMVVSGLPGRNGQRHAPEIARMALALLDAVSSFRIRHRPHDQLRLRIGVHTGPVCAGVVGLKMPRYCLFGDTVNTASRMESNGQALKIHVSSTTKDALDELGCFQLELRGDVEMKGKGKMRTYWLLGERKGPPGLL
Sequence of Atrial natriuretic peptide receptor 1 (Homo sapiens) (P16066 whole entry, looked up): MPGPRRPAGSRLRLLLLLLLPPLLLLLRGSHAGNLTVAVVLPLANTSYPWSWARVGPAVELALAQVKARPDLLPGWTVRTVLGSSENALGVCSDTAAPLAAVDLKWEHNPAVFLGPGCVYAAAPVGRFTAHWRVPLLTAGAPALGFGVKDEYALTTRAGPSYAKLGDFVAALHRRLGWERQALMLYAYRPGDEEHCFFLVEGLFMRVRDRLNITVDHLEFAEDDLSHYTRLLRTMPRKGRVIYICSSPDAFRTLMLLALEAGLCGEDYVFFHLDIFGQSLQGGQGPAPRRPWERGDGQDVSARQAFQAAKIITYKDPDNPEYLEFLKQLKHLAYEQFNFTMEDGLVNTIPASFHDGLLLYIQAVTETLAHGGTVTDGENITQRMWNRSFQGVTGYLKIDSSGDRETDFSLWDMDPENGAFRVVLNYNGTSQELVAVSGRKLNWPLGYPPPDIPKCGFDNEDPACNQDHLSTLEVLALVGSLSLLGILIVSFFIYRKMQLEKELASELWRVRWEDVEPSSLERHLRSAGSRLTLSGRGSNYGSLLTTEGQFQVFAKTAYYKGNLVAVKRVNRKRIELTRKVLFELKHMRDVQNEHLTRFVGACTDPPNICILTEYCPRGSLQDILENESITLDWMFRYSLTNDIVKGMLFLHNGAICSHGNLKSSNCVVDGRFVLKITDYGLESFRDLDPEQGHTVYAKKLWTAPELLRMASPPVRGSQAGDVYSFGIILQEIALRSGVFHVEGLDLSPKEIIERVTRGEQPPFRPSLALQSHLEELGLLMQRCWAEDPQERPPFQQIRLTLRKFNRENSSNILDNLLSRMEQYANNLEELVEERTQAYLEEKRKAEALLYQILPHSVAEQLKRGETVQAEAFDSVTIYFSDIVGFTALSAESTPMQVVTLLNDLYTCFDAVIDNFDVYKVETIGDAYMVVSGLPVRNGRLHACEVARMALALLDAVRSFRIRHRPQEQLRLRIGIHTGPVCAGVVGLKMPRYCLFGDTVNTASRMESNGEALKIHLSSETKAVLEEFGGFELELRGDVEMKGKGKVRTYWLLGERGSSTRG
T1 sequence (P78324 whole entry, looked up): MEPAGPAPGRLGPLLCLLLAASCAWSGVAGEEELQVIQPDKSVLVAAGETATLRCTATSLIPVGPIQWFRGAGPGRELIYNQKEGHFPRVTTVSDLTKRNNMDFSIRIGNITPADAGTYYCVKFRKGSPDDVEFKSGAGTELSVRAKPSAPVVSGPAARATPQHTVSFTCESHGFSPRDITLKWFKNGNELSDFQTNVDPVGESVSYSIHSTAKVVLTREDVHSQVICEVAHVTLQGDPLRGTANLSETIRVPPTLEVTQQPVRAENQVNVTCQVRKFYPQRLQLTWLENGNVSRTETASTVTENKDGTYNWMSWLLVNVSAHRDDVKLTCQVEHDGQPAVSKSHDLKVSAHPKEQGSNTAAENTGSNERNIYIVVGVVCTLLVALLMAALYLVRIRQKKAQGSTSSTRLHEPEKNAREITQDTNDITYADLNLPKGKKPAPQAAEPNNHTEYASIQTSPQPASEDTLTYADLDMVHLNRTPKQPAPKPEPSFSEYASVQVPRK
T1 sequence (Q08722 whole entry, looked up): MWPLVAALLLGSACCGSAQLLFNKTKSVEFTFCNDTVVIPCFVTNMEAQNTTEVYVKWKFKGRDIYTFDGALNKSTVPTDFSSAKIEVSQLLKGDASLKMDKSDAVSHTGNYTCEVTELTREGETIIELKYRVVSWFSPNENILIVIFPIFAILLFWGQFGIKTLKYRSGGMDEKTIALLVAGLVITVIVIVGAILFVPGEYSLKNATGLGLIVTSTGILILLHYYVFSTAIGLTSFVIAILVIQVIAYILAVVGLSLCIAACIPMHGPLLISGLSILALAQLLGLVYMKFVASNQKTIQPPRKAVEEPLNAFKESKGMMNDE

In the case of `Cc1nc2c([nH]1)c(=O)n(C)c(=O)n2Cc1ccco1`, the outcome in [1], in [2], in assay [8], in assay [9] and in assay [10] was inactive. Besides, the Potency result in assay [3], in assay [4], in assay [5], in assay [6], in [7] and in assay [11] was “inactive” in each case. Moreover, the Potency result in assay [12], in assay [13] and in assay [14] was “inactive” each time.
As to `Cc1nnc(SCC2=C(C(=O)O)N3C(=O)[C@@H](NC(=O)Cn4cnnn4)[C@H]3SC2)s1`, the outcome in [1], in [2], in [8], in assay [9], in assay [10] and in assay [15] was inactive. Moreover, the Potency result in [3], in assay [4], in assay [5], in [6], in [7] and in assay [11] was “inactive” throughout. The Potency entry in assay [12], in assay [13] and in assay [14] was “inactive” each time.
As to `CC[N+](C)(C)c1cccc(O)c1`, the compound was called inactive in assay [1], in [2], in [8] and in [10]. The Potency entry in assay [16], in assay [3], in assay [5], in [6], in assay [7] and in assay [11] was “inactive” in each case. Further, the Potency result in assay [13] and in assay [14] was “inactive” throughout.
Take `CN(C(=O)CCCOc1ccc2[nH]c(=O)ccc2c1)C1CCCCC1`: the outcome in [1], in [2], in [8], in [10] and in assay [15] was inactive. The Potency result in assay [16], in [3], in assay [5], in assay [6], in assay [7] and in assay [11] was “inactive” each time. Also, the Potency result in assay [13] and in assay [14] was “inactive” in each case.
Consider `CN1CCN(C2=Nc3ccccc3Oc3ccc(Cl)cc32)CC1`, for which the compound was called inactive in assay [1], in assay [2], in assay [8], in assay [9], in assay [10] and in assay [15]. The Potency entry in assay [16], in assay [3], in [5], in [11], in assay [12] and in assay [13] was “inactive” in each case. For the same compound, in assay [14], the Potency result is “inactive”. The Potency in assay [7] is 16.5 µM (active).
With `CC1=NS(=O)(=O)c2cc(Cl)ccc2N1`, the compound was classed as inactive in assay [1], in assay [2], in [8], in assay [9] and in [15]. In addition, the Potency result in assay [16], in assay [3], in assay [5], in assay [6], in [7] and in [11] was “inactive” in each case. The Potency entry in assay [12], in [13] and in [14] was “inactive” in each case.
On to `COCCCC/C(=N\OCCN)c1ccc(C(F)(F)F)cc1`, for which the call in [1], in assay [2], in [8], in assay [9], in assay [10] and in assay [15] was inactive. In addition, the Potency entry in assay [16], in [6], in assay [7], in assay [11], in assay [13] and in assay [14] was “inactive” each time.
Turning to `CN(C)CCOC(=O)COc1ccc(Cl)cc1`, the compound was classed as inactive in [1], in assay [2], in assay [8], in assay [9], in assay [10] and in assay [15]. Besides, the Potency result in assay [3], in assay [4], in assay [5], in assay [6], in assay [7] and in assay [11] was “inactive” throughout. In addition, the Potency result in assay [12], in [13] and in assay [14] was “inactive” in each case.
`CN=C(NC#N)NCCSCc1nc[nH]c1C`: the compound was classed as inactive in assay [1], in assay [2], in assay [8], in [9], in assay [10] and in assay [15]. The Potency entry in [3], in assay [4], in assay [5], in assay [6], in assay [7] and in assay [11] was “inactive” in each case. Moreover, the Potency result in assay [12], in [13] and in assay [14] was “inactive” in each case.
`Cc1nc2ccccn2c(=O)c1CCN1CCC(C(=O)c2ccc(F)cc2)CC1`: the result in [1], in [2], in assay [8] and in assay [15] was inactive. The Potency entry in assay [16], in [3], in assay [5], in [6], in assay [7] and in [11] was “inactive” in each case. Also, the Potency result in assay [13] and in assay [14] was “inactive” in each case.
Consider `NC(N)=N/N=C/c1c(Cl)cccc1Cl`, for which the call in [1], in assay [2], in [8], in [10] and in assay [15] was inactive. Further, the Potency result in assay [16], in assay [3], in assay [5], in assay [6], in assay [7] and in assay [11] was “inactive” each time. Also, the Potency result in [12], in assay [13] and in assay [14] was “inactive” each time.
Take `CN(C)CC/C=C1\c2ccccc2COc2ccccc21`: the compound was classed as inactive in assay [1], in assay [2], in [8] and in [15]. For the same compound, the Potency entry in assay [16], in [3], in assay [5], in assay [6], in assay [7] and in [11] was “inactive” in each case. Besides, the Potency result in assay [12], in assay [13] and in assay [14] was “inactive” in each case.

For the origin of these results see PubChem BioAssay (NCATS).
